Source: PubChem BioAssay AID1347426 (Functional Genomics Laboratory (NCATS/FGL), 2020)
The whole screen tested about 31,000 sequences, of which about 1,400 (4.5%) were called active.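 How the source made its calls: active means median seed-adjusted z-score above 1 or below -1; inactive means the rest.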 Shown is part of a subset that was picked to be rich in actives.

Test: Novel Modifiers of Survival Motor Neuron (SMN) Protein: Gene Identification via Genome-wide siRNA Screen;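 further: luminescence tracks full-length SMN protein made from the SMN2 reporter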
Details: HEK293T SMN2-luciferase reporter, siRNA knockdown, 72 h; actives lie on both sides
Outline: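 HEK293T cells stably carrying an SMN2 promoter/splicing cassette–luciferase reporter were reverse-transfected with 1 pmol siRNA per well (druggable-genome library, 3 siRNAs per gene) and grown 72 h at 37 °C. Luminescence, normalized to negative-control siRNA and log10-transformed, was scored as MAD.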

Row | Sequence | median seed-adjusted z-score
1 | GUCUCGAUGGAGCAAAGUATT against TCERG1 | 0.415 (inactive)
2 | CGAAUUUCCUAGUAAACCATT against TFAP2C | 1.28 (active)
3 | ACUCCAACCGUACCCUUUATT against PPT2 | 0.0334 (inactive)
4 | CAACAGCAAUUACACCGAUTT against TMPRSS13 | 0.0584 (inactive)
5 | GAAUGUCCCUUUAACUGCATT against NFXL1 | 0.118 (inactive)
6 | ACAGCUCCGUGUUGACUCATT against FOXG1 | 0.749 (inactive)
7 | GCAUCCUUGUGUACAUGUGTT against USP41 | 0.808 (inactive)
8 | GUCAUCAACGGAAACAUAATT against EIF3G | -0.198 (inactive)
9 | GCAAGAUGCAUGCUCAUGATT against ZNF142 | 0.111 (inactive)
10 | AGAGCACAUCAAAUCAGAATT against PAX2 | 0.341 (inactive)
11 | CACUUGCACAGAUACCCUUTT against COLEC12 | -1.04 (active)
12 | GAAAUCAGCCUAUGGUUUATT against NME2 | -0.0728 (inactive)
13 | GCAGAAUUGGAGACGGAAATT against DNALI1 | 0.699 (inactive)
14 | GAGCGACUUUGAUCACCAUTT against PANK2 | 0.121 (inactive)
15 | GGCACUAUUCUGCUAAGAATT against RAPGEF5 | 0.529 (inactive)
16 | GCCUCUAAGUCUCGAGGAATT against TRPM3 | -0.633 (inactive)
17 | AGUGUCUACUGUGAGAAUATT against TRAF4 | -1.16 (active)
18 | GACAGAAGAUCAAUAUGAATT against ETS2 | 0.636 (inactive)
19 | UCCUCAACGUGUGCGAUGATT against KCNG1 | -0.00995 (inactive)
20 | CCAUUAACCACAUACCAGATT against TLR7 | 0.189 (inactive)
21 | GGAGACCUGCGAUUACUUUTT against BARX2 | -0.206 (inactive)
22 | AAACAAAACUUGCACUUUATT against RASD1 | 0.674 (inactive)
23 | CCAUUAUUGCUGCCCGGAATT against PGM5 | -0.0543 (inactive)

Row | Sequence | median seed-adjusted z-score
24 | GCGUUGACCAAGACUCAUATT against TP53BP2 | 0.157 (inactive)
25 | GGGCCUACUUUACAUCACATT against TXNDC14 | -2.39 (active)
26 | GACCUUGAAUGUUCAACAUTT against ZNF470 | -1.26 (active)
27 | ACUUUGUCCGUGUGUCUUATT against SLC30A3 | -1.26 (active)
28 | GGCUAACUAUUUUGUCAGATT against ABHD7 | -0.301 (inactive)
29 | CUAUUUCCCUGCCUUCGAATT against GSTA3 | 0.334 (inactive)
30 | CCAGAAGCGAAUCACCACATT against POLR2F | -3.52 (active)
31 | GAGGUAAGAUGGAUGAAGATT against ACSM1 | 0.658 (inactive)
32 | CUACUGUGGGUGUCGCAUATT against UQCRFS1 | -1.28 (active)
33 | GCGUUAUCCUCACCUUCAATT against G6PD | 0.593 (inactive)
34 | GGGUUCCAGUAACCAGUGATT against RPP21 | -1.09 (active)
35 | CUACCUCUAUAUCACCAAATT against KDELR1 | -0.0168 (inactive)
36 | GCUCAUCUGGAUAACCUGATT against ZNF513 | -0.0616 (inactive)
37 | GGUUCUAGCUGUCAACAUUTT against AP1G2 | 0.0657 (inactive)
38 | GCUCCAAAUUGGUUGUAUUTT against PRKAG1 | 0.431 (inactive)
39 | GGCAUACAGUUCCGAGAAATT against AGL | -0.385 (inactive)
40 | CAAGGUCAUUAAUAAGGAUTT against CST5 | 0.466 (inactive)
41 | GAUCCUAUCGUAGACAUGATT against ZNF440 | 0.208 (inactive)
42 | UCAGCUCCAUUAAUAGAAUTT against PAX8 | 0 (inactive)
43 | CAGGUUUUCUACAACAACATT against ABCA2 | -1.18 (active)
44 | UCACUGAUGUACUACCUAUTT against RPUSD4 | -0.0264 (inactive)
45 | ACCGCUAUGUCUACAUGUUTT against FADS6 | -0.637 (inactive)
46 | AGAGCGACCUCACCACCAATT against RAB1B | 1.55 (active)

Row | Sequence | median seed-adjusted z-score
47 | CCUACUCUGUUGUUCGAAATT against C3 | 0.0281 (inactive)
48 | GCUGCUCCCGGAAAUGCAATT against ISOC2 | -0.599 (inactive)
49 | GGAUCAUCAUGGAAUUGUATT against PTK2B | 1.71 (active)
50 | GAGUGAAGUAUAAUCCAUATT against TPH1 | -0.055 (inactive)
51 | GGUACUCCAGAGUAUAACATT against CMYA5 | -0.858 (inactive)
52 | CGCUCUACCUGAUCUGCUATT against SLC43A2 | -0.202 (inactive)
53 | CCAUGUUAGAAGCCCGGAATT against ZNF385D | -0.338 (inactive)
54 | CGACUACCCAUACUCUCCATT against CDC34 | 0 (inactive)
55 | UCACUGAAAUGAAACUGGUTT against ACBD4 | -0.363 (inactive)
56 | GAGAUAACAUCAGUAGAAATT against FGF10 | 0 (inactive)
57 | CCGUCAUGCACUUACCUUUTT against ADCY9 | 0.269 (inactive)
58 | GAAGGGUGAUUCUAAUAUUTT against GPR174 | -0.324 (inactive)
59 | AGUGACAGAGUACAAGAUATT against EIF3G | -0.198 (inactive)
60 | CAUCCAGUCUGUAUACGAATT against ACLY | 0.478 (inactive)
61 | GAGUACAUGUACUACCUGATT against RFX1 | 0.818 (inactive)
62 | UGACGUGCACAGGAAGAAATT against OXCT2 | -0.449 (inactive)
63 | GGACAGAGCAAAAACUUCUTT against DYRK4 | -0.824 (inactive)
64 | GGACGGAAGAUUUUCGUAUTT against SR140 | 1.16 (active)
65 | GAGUCUGCGUUAUCGACAATT against TPR | -1.03 (active)
66 | GUCCCGCAGAUUCAACAAATT against SSBP3 | 0.00592 (inactive)
67 | GAAUCGUUGUCAGAGCCUUTT against LMNB1 | 0.0619 (inactive)
68 | CUAUGGUAGCGACACUGCATT against LILRB1 | 0.539 (inactive)
69 | CCACUGUUGGAAUUAAAGATT against AOAH | -0.123 (inactive)
